Rows were chosen to be rich in hits. Some 17% of all compounds tested hit in one or more screens of this group.
HT1080 IDH1KD tx: qHTS for induction of synthetic lethality in tumor cells producing 2HG: qHTS for the HT-1080-IDH1KD cell line; HT-1080 IDH1 knockdown viability, ATP luminescence, 48 h; Potency, µM (top dose mostly 46.1 µM), inactives show at the top dose activity, negative = toxicity, usual class: cytotoxic; 360,000 tested, 2% active;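 further: 0% = DMSO wells and -100% = cell-free medium wells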
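After a 2 h attachment period, IDH1KD HT-1080 cells took pin-transferred compound for 48 h at 37 °C; ATP-based luminescence after 10 min room-temperature reagent incubation reported viability.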
DT40 TDP1 CPT: qHTS for Inhibitors of human tyrosyl-DNA phosphodiesterase 1 (TDP1): qHTS in cells in presence of CPT | chicken DT40 Tdp1-/-;hTDP1 cells + 20 nM CPT, ATP luminescence, 48 h | Potency, µM (doses to about 46.2 µM), inactives show at the highest dose activity change, negative = growth inhibition, hits mostly inhibitors | 420,000 tested, 12% active | AID 686979, 2013; further: on the % scale 0 is the no-effect control and ±100 the full control effect; nearly all actives have a fitted effect of over 55% in size
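Chicken DT40 Tdp1-/- cells complemented with human TDP1, 400 cells/well, exposed to compounds plus 20 nM camptothecin for at least 48 h at 37 C; viability read as ATP content by CellTiter-Glo luminescence.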
HepG2 tox: qHTS for Inhibitors of TGF-b: Cytotox Counterscreen; AID 588856, 2011; 410,000 tested, 0.76% active; HepG2 CAGA-GFP viability, ATP luminescence, 18 h; Potency, µM (titrated, usually from 46.1 µM), without a hit: at the highest dose activity change, negative = cytotoxicity, actives largely listed as cytotoxic
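HepG2 CAGA-GFP cells (1000/well, DMEM with 1% FBS) received compound, then TGF-beta at 500 pg/mL final, and were incubated 18 hours at 37 degrees C. Viability was read by CellTiter-Glo luminescence. Media-only wells were set as complete cell-killing and DMSO as no toxicity.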
TGFb inhibitor: qHTS for Inhibitors of TGF-b. HepG2 CAGA-GFP TGF-b/SMAD3 reporter, GFP fluorescence, 18 h; TGF-beta stimulated, 500 pg/mL final. 410,000 tested, 1.2% active. Potency, µM (series often up to 46.1 µM), for inactives: top-dose activity, negative = inhibition, actives largely listed as inhibitors; further: on the % scale 0 is the no-effect control and ±100 the full control effect; nearly all actives have a fitted effect of over 65% in size
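HEPG2 CAGA-GFP cells (1000/well, DMEM with 1% FBS) were pre-incubated 2 h at 37 degrees C, given compound by pin tool, then stimulated with TGF-beta at 500 pg/mL final for 18 h before per-cell GFP fluorescence imaging.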
DT40 TDP1 no CPT: qHTS for Inhibitors of human tyrosyl-DNA phosphodiesterase 1 (TDP1): qHTS in cells in absence of CPT; 420,000 tested, 15% active; Potency, µM (titrated, usually from 46.2 µM), for the others: top-dose activity change, negative = growth inhibition, most hits filed as inhibitors; DT40 Tdp1-/- hTDP1 cells, no CPT, ATP luminescence, 48 h; further: on the % scale 0 is the no-effect control and ±100 the full control effect; nearly all actives have a fitted effect of over 55% in size
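Cells were dispensed at 400 per well, compounds added by pin tool, plates incubated ≥48 hr at 37 °C, then CellTiter-Glo added for 30 min at room temperature before luminescence reading. Line: DT40 Tdp1-/- complemented with hTDP1; camptothecin omitted.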
HT1080-NT tox: qHTS for induction of synthetic lethality in tumor cells producing 2HG: qHTS for the HT-1080-NT fibrosarcoma cell line | HT-1080-NT fibrosarcoma viability, CellTiter-Glo ATP luminescence, 48 h | Potency, µM (series often up to 46.1 µM), inactives show at the highest dose activity, negative = less viability, hits mostly cytotoxic | 360,000 tested, 1.6% active | AID 686970, 2013;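 further: NT is the 2HG producing partner of a matched IDH1 knockdown line; 0% = DMSO-treated cells and -100% = media-only wells without cells; nearly all actives have a fitted effect of over 55% in size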
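Read-out is CellTiter-Glo luminescence after 10 minutes at room temperature, following 48 hours' compound treatment of HT-1080-NT cells (750 cells/well, RPMI, 5% FBS, 37 degrees C).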
The depositor's hits bear a star. The call rests on the fitted dose curve; in most records, active means well fitted curve in the direction sought with a large enough effect; inconclusive means small, poorly fitted or top-dose-only effect, or another doubt; inactive means no such curve, though single readings can be large; an effect the other way counts as inactive or inconclusive. Potency means the concentration at half of the fitted maximal effect.

`COC(=O)C1=C(C)NC(=O)NC1c1ccc(-c2ccc(Cl)cc2)o1` (configuration not stated) gave HT1080 IDH1KD tx -25.4%, DT40 TDP1 CPT -28.0%, HepG2 tox -1.6%, TGFb inhibitor -19.6%, DT40 TDP1 no CPT inconclusive and HT1080-NT tox -3.4%.
`CCn1ncc(Br)c1C(=O)Nc1c(C)nn(Cc2c(F)c(F)c(F)c(F)c2F)c1C` gave HT1080 IDH1KD tx -24.1%, DT40 TDP1 CPT 16.4µM*, HepG2 tox -6.3%, TGFb inhibitor 11.0%, DT40 TDP1 no CPT inconclusive and HT1080-NT tox -1.4%.
Screening NC(=O)c1ncn([C@@H]2O[C@H](CO)[C@@H](O)[C@H]2O)c1N returned DT40 TDP1 CPT -2.7% and DT40 TDP1 no CPT -0.5%.
O=S1(=O)CCOC[C@H](CC2CCCCC2)N1Cc1cccc(Cl)c1 was read as HT1080 IDH1KD tx 0.3%, DT40 TDP1 CPT 14.1µM*, HepG2 tox -5.1%, TGFb inhibitor 15.8µM*, DT40 TDP1 no CPT 11.2µM* and HT1080-NT tox -26.5%.
CCN(CC)C(=O)c1cc(Cl)ccc1NC(=O)c1ccco1 was read as HT1080 IDH1KD tx 0.2%, DT40 TDP1 CPT -2.7%, HepG2 tox -9.2%, TGFb inhibitor 3.7%, DT40 TDP1 no CPT 4.4% and HT1080-NT tox 9.2%.
Screening CCc1ccccc1NC(=O)C1=CC(c2ccc(OC)c(OC)c2)=NS(=O)(=O)N1C returned HT1080 IDH1KD tx -0.6%, DT40 TDP1 CPT -29.3%, HepG2 tox 5.3%, TGFb inhibitor 19.4%, DT40 TDP1 no CPT -13.6% and HT1080-NT tox 3.0%.
Cc1cc(C)nc(N2CCC(C(=O)Nc3ccc4c(c3)OCO4)CC2)n1 was read as HT1080 IDH1KD tx 0.2%, DT40 TDP1 CPT 8.2µM*, HepG2 tox 1.0%, TGFb inhibitor 0.0%, DT40 TDP1 no CPT 9.2µM* and HT1080-NT tox 4.2%.
For CN(C)S(=O)(=O)N1CCN(c2ccc([N+](=O)[O-])c(N3CCCCC3)c2)CC1 the results were HT1080 IDH1KD tx 16.0%, DT40 TDP1 CPT -26.4%, HepG2 tox -0.1%, TGFb inhibitor 3.4%, DT40 TDP1 no CPT 10.3µM* and HT1080-NT tox -4.5%.
NC(=S)Nc1ccc(Oc2ccc(NC(N)=S)cc2)cc1 was read as HT1080 IDH1KD tx 10.5%, DT40 TDP1 CPT -23.4%, HepG2 tox -1.2%, TGFb inhibitor 23.4%, DT40 TDP1 no CPT -15.3% and HT1080-NT tox -1.8%.
Screening CCN(CC)S(=O)(=O)c1ccc2oc(SCC3CN=C(c4ccc(OC)cc4)S3)nc2c1 (configuration not stated) returned HT1080 IDH1KD tx inconclusive, DT40 TDP1 CPT inconclusive, HepG2 tox -35.2%, TGFb inhibitor -7.1%, DT40 TDP1 no CPT 16.4µM* and HT1080-NT tox -18.1%.
`O=c1cc(C2CCCCC2)[nH]c(=O)[nH]1` gave HT1080 IDH1KD tx 2.1%, DT40 TDP1 CPT -0.9%, HepG2 tox 2.4%, TGFb inhibitor 5.9%, DT40 TDP1 no CPT 5.5% and HT1080-NT tox 18.3%.
Screening CCn1cc(C2=NC(CC(C)C)CO2)c2ccccc21 (configuration not stated) returned HT1080 IDH1KD tx -13.7%, DT40 TDP1 CPT inconclusive, HepG2 tox -5.4%, TGFb inhibitor -20.2%, DT40 TDP1 no CPT 14.6µM* and HT1080-NT tox -3.8%.
`COc1cc(C(CCN2CCN(c3ccccc3)CC2)c2c(OC)cc(OC)c3c(C)cc(=O)oc23)cc(OC)c1OC` (configuration not stated) gave HT1080 IDH1KD tx -12.4%, DT40 TDP1 CPT 16.4µM*, HepG2 tox -30.1%, TGFb inhibitor inconclusive, DT40 TDP1 no CPT 16.4µM* and HT1080-NT tox -14.3%.

High-throughput results as filed in PubChem BioAssay.
